In the supplement of paper PMC12282887:
± gives the standard deviation of the averaged measurements.

Tested on: E. coli BW25113 marRABp lux reporter
Experiment: promoter activity interaction Z-score (Lux/OD deviation from empty-vector control); higher = stronger promoter induction by the compound
Description: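 E. coli BW25113 (wild type or ΔmarA/ΔsoxS/Δrob) carrying pTU175 luxCDABE promoter reporters was grown in LB in 384-well plates at 37°C with each of 94 compounds at 4 two-fold concentrations, in biological duplicates. Luminescence and OD600 were read every 30 min for 12 h and integrated as AUC over 8 h (0-8 h WT, 1-9 h mutants). Lux AUC was divided by OD AUC; the interaction score is the residual of a Huber robust fit of each promoter against the empty-vector control, then Z-transformed per promoter.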

`NC[C@H]1O[C@H](O[C@H]2[C@H](O)[C@@H](O[C@H]3O[C@H](CO)[C@@H](O)[C@H](N)[C@H]3O)[C@H](N)C[C@@H]2N)[C@H](N)C[C@@H]1O` [Tobramycin] was tested, and the “promoter activity interaction Z-score” value (0.12 µg/ml, genetic background: wild type) was -0.211 ± 0.075, the “promoter activity interaction Z-score” value (0.12 µg/ml, genetic background: ΔmarA) was -0.0912 ± 0.16 and the “promoter activity interaction Z-score” value (0.12 µg/ml, genetic background: Δrob) was -0.0729 ± 0.021. The “promoter activity interaction Z-score” value (0.12 µg/ml, genetic background: ΔsoxS) was -0.3 ± 0.41, the “promoter activity interaction Z-score” value (0.23 µg/ml, genetic background: wild type) was -0.379 ± 0.14 and the “promoter activity interaction Z-score” value (0.23 µg/ml, genetic background: ΔmarA) was -0.269 ± 0.26. The “promoter activity interaction Z-score” value (0.23 µg/ml, genetic background: Δrob) was -0.264 ± 0.11, the “promoter activity interaction Z-score” value (0.23 µg/ml, genetic background: ΔsoxS) was -0.0572 ± 0.44 and the “promoter activity interaction Z-score” value (0.47 µg/ml, genetic background: wild type) was 0.112 ± 0.2. For the same molecule, the “promoter activity interaction Z-score” value (0.47 µg/ml, genetic background: ΔmarA) was 0.108 ± 0.0063, the “promoter activity interaction Z-score” value (0.47 µg/ml, genetic background: Δrob) was 0.123 ± 0.14 and the “promoter activity interaction Z-score” value (0.47 µg/ml, genetic background: ΔsoxS) was 0.021 ± 0.34.

In the case of `NC1CONC1=O` (centres undefined) [Cycloserine D], the “promoter activity interaction Z-score” value (1 µg/ml, genetic background: wild type) is reported as -0.0783 ± 0.12, the “promoter activity interaction Z-score” value (1 µg/ml, genetic background: ΔmarA) is reported as -0.137 ± 0.057 and the “promoter activity interaction Z-score” value (1 µg/ml, genetic background: Δrob) is reported as -0.172 ± 0.25. For the same molecule, the “promoter activity interaction Z-score” value (1 µg/ml, genetic background: ΔsoxS) was -0.158 ± 0.078, the “promoter activity interaction Z-score” value (1.9 µg/ml, genetic background: wild type) was -0.121 ± 0.15 and the “promoter activity interaction Z-score” value (1.9 µg/ml, genetic background: ΔmarA) was 0.00534 ± 0.14. The “promoter activity interaction Z-score” value (1.9 µg/ml, genetic background: Δrob) was -0.0886 ± 0.21, the “promoter activity interaction Z-score” value (1.9 µg/ml, genetic background: ΔsoxS) was 0.0634 ± 0.045 and the “promoter activity interaction Z-score” value (3.8 µg/ml, genetic background: wild type) was -0.109 ± 0.06. The “promoter activity interaction Z-score” value (3.8 µg/ml, genetic background: ΔmarA) was -0.119 ± 0.032, the “promoter activity interaction Z-score” value (3.8 µg/ml, genetic background: Δrob) was -0.11 ± 0.062 and the “promoter activity interaction Z-score” value (3.8 µg/ml, genetic background: ΔsoxS) was -0.153 ± 0.013. The “promoter activity interaction Z-score” value (7.7 µg/ml, genetic background: wild type) was -0.273 ± 0.016, the “promoter activity interaction Z-score” value (7.7 µg/ml, genetic background: ΔmarA) was -0.299 ± 0.099 and the “promoter activity interaction Z-score” value (7.7 µg/ml, genetic background: Δrob) was 0.163 ± 0.27. The “promoter activity interaction Z-score” value (7.7 µg/ml, genetic background: ΔsoxS) was -0.0525 ± 0.2.

For `CCCC(=O)O` [Butyrate], the “promoter activity interaction Z-score” value (6.9 µg/ml, genetic background: wild type) was -0.205 ± 0.013, the “promoter activity interaction Z-score” value (6.9 µg/ml, genetic background: ΔmarA) was -0.16 ± 0.12 and the “promoter activity interaction Z-score” value (6.9 µg/ml, genetic background: Δrob) was 0.206 ± 0.17. The “promoter activity interaction Z-score” value (6.9 µg/ml, genetic background: ΔsoxS) was 0.201 ± 0.094, the “promoter activity interaction Z-score” value (13.8 µg/ml, genetic background: wild type) was -0.136 ± 0.0092 and the “promoter activity interaction Z-score” value (13.8 µg/ml, genetic background: ΔmarA) was 0.187 ± 0.35. For the same molecule, the “promoter activity interaction Z-score” value (13.8 µg/ml, genetic background: Δrob) was 0.0966 ± 0.16, the “promoter activity interaction Z-score” value (13.8 µg/ml, genetic background: ΔsoxS) was 0.00738 ± 0.051 and the “promoter activity interaction Z-score” value (27.5 µg/ml, genetic background: wild type) was -0.429 ± 0.012. The “promoter activity interaction Z-score” value (27.5 µg/ml, genetic background: ΔmarA) was -0.0336 ± 0.044, the “promoter activity interaction Z-score” value (27.5 µg/ml, genetic background: Δrob) was 0.0375 ± 0.0006 and the “promoter activity interaction Z-score” value (27.5 µg/ml, genetic background: ΔsoxS) was 0.0783 ± 0.13. For the same molecule, the “promoter activity interaction Z-score” value (55 µg/ml, genetic background: wild type) was -0.383 ± 0.07, the “promoter activity interaction Z-score” value (55 µg/ml, genetic background: ΔmarA) was -0.0286 ± 0.24 and the “promoter activity interaction Z-score” value (55 µg/ml, genetic background: Δrob) was 0.0661 ± 0.17. For the same molecule, the “promoter activity interaction Z-score” value (55 µg/ml, genetic background: ΔsoxS) was 0.114 ± 0.15.
